We go through 102 compounds from PubChem BioAssay AID588675 (Johns Hopkins Ion Channel Center, 2011).

Among all 310,000 compounds or so, about 1,900 (0.61%) were called active.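 How the source made its calls: active means plate-corrected calcium response at least 3 library SD above typical, normal starting fluorescence, not activating the receptor alone; inactive means the rest.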 What follows is part of a selection rich in actives, with near analogues and random picks from the rest.

For this assay, the target named is Mas-related G-protein coupled receptor member X1 (Homo sapiens) (UniProt Q96LB2). Nature of the assay: allosteric enhancers of human MrgX1 signaling – HEK293 cells, Fluo-4 calcium flux, primary screen (AID 588675).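 Further: compound read alongside a low EC10 to EC30 dose of BAM8-22 agonist.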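 On B-score: peak minus trough fluorescence over baseline measured at the second addition.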 The following applies: MrgX1-HEK293, Fluo-4 calcium flux, FDSS, at 10 µM; active compounds read high. In general terms: A change in cytosolic calcium serves as a functional read-out for many receptors and channels.
Chain of Mas-related G-protein coupled receptor member X1 (Homo sapiens) (Q96LB2 whole entry, looked up): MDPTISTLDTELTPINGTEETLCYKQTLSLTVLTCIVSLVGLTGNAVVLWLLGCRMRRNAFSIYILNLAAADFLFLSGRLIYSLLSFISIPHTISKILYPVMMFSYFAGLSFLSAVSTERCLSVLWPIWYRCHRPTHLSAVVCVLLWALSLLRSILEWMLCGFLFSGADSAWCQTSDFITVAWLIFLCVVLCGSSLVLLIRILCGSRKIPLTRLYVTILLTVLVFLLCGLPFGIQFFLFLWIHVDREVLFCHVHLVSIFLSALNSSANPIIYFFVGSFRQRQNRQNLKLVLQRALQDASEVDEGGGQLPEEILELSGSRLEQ
Regarding `CCn1cc(C(=O)NCC(=O)NC(C)(C)CO)c(=O)c2cc3c(cc21)OCO3`, the B-score result is “inactive”.

In the case of `CCC(=O)Nc1nc(C)c(C(=O)Nc2cccc(Cl)c2)s1`, the B-score entry is “inactive”.

As for `Clc1ccc(Cn2ncc3c(NCc4cccnc4)ncnc32)cc1`, the B-score result was “inactive”.

Take `COc1ccc(CCNC(=O)c2ccccc2-c2ccccc2C(=O)O)cc1OC`: the B-score result is “inactive”.

As for `Cc1ccc(N2CC(C(=O)Nc3cc(Cl)ccc3-n3cncn3)CC2=O)cc1` (configuration not stated), the B-score entry was “inactive”.

With `COC1(C2=NCCN2)COc2ccccc2O1` (configuration not stated), the B-score entry was “inactive”.

Regarding `CCn1nccc1C(=O)Nc1ccc(S(=O)(=O)NC23CC4CC(CC(C4)C2)C3)cc1`, the B-score entry was “inactive”.

Take `CC(=O)Nc1ccc(S(=O)(=O)N(C)c2nc3ccccc3nc2Cl)cc1`: the B-score result was “inactive”.

`CN1CC(c2ccccc2)C2(COc3ccccc3C2=O)C12C(=O)Nc1ccccc12` (configuration not stated): the B-score entry is “inactive”.

Turning to `CCOC(=O)Cc1csc(NC(=O)CN(C)S(=O)(=O)c2ccc3c(c2)CCC(=O)N3)n1`, the B-score entry is “inactive”.

Take `COc1ccc(C2SCCN2S(=O)(=O)c2ccccc2)cc1OC` (configuration not stated): the B-score was 7.25 (active).

In the case of `CCCC1OC23CCCCC2C(C#N)(C#N)C1(C#N)C(=N)O3` (configuration not stated), the B-score entry was “inactive”.

For the compound `O=C(CNC(=O)c1ccc(F)cc1)c1ccccc1`, the B-score entry is “inactive”.

As to `COc1ccccc1CNS(=O)(=O)c1c(C)[nH]c(C)c1C(=O)N1CCCCC1`, the B-score result was “inactive”.

As to `CCOc1ccc(NC(=O)CCS(=O)(=O)c2ccc3c(c2)CCCN3C(=O)CC)cc1`, the B-score entry is “inactive”.

Regarding `N#CCC(=O)NC1CCC(CC2CCC(NC(=O)CC#N)CC2)CC1` (configuration not stated), the B-score result is “inactive”.

Take `CN1CCN(C(=O)c2ccccc2NC(=O)COc2ccccc2Cl)CC1`: the B-score entry is “inactive”.

As for `Fc1ccccc1/C=C1\CCCC2=C1Nc1ncnn1C2c1ccccc1F` (configuration not stated), the B-score is 7.46 (active).

`Cc1ccc([C@@H]2CC=C(C(=O)O)[C@H](c3cccc(Cl)c3)N2S(=O)(=O)c2ccc(C)cc2)cc1`: the B-score result was “inactive”.

Turning to `COc1ccc(C(=O)OCC(=O)NCC2CCCCC2)cc1S(=O)(=O)N1CCCc2ccccc21`, the B-score entry is “inactive”.

As for `CCOCc1nnc(NC(=O)CCC2CCCCC2)s1`, the B-score was 7.99 (active).

In the case of `COC(=O)Cc1[nH]n(-c2nc3ccccc3s2)c(=O)c1C(C)=Nc1ccc(OC)cc1`, the B-score entry was “inactive”.

`O=C(Nc1ncc([N+](=O)[O-])s1)C1COc2ccccc2O1` (configuration not stated): the B-score result was “inactive”.

As to `Cc1ccc(NS(=O)(=O)c2ccc3c(c2)oc(=O)n3C)c(C)c1`, the B-score result was “inactive”.

With `Cn1c(=O)[nH]c(=O)c2c1nc(CN1CCN(c3ccccc3F)CC1)n2CCc1ccccc1`, the B-score entry is “inactive”.

Consider `CC1(C(=O)N/N=C/c2cc3c(cc2Br)OCO3)CC1(Br)Br` (configuration not stated), for which the B-score is 8.54 (active).

For the compound `CCN(CC(=O)Nc1c(F)cccc1F)C(=O)c1ccc(Sc2nncn2C)c([N+](=O)[O-])c1`, the B-score entry is “inactive”.

Turning to `Oc1ccc(C2Nc3cccc4cccc(c34)N2)cc1`, the B-score result was “inactive”.

With `Cc1nnc(NCCO)c2ccccc12`, the B-score entry was “inactive”.

In the case of `O=C(Nc1ccccc1N1CCN(c2ccccc2)CC1)c1cccc(F)c1`, the B-score entry was “inactive”.

`O=C(COC(=O)c1ccccc1Br)Nc1nnc(-c2ccccc2)o1`: the B-score result was “inactive”.

As to `COCC(=O)Nc1c(I)c(C(=O)NCC(O)CO)c(I)c(C(=O)N(C)CC(O)CO)c1I` (configuration not stated), the B-score result was “inactive”.

Turning to `Cc1ccc2c(c1)c1ncnc(N3CCc4ccccc4C3)c1n2C`, the B-score was 8.06 (active).

As to `CCS(=O)(=O)C1=NSC2=NC(=O)/C(=C\c3ccc(OS(=O)(=O)c4ccccc4)cc3)C(=N)N21`, the B-score is 24.2 (active).

Take `C=CCn1cc(Cl)cc(C(=O)Nc2ccccc2)c1=O`: the B-score result was “inactive”.

As for `COc1cc(C(=O)NCc2cc3cc(Cl)ccc3n2C)cc(OC)c1OC`, the B-score entry is “inactive”.

Regarding `Cc1csc(=NC(=O)c2ccccc2)n1CCO`, the B-score entry was “inactive”.

Consider `COc1ccc(C2(C)NC(=O)N(CC(=O)c3ccc4c(c3)OCO4)C2=O)cc1` (configuration not stated), for which the B-score result is “inactive”.

Consider `CC1(C)CC2CC(C)(CN2c2ncnc3ccc(Br)cc23)C1` (configuration not stated), for which the B-score was 13 (active).

For the compound `Cc1cc(C)c(S(=O)(=O)N2CCOCC2)cc1C`, the B-score result is “inactive”.

With `CS(=O)(=O)c1ccc2c(c1)SC1=NC(=O)/C(=C/c3ccco3)C(=N)N12`, the B-score result was “inactive”.

On to `O=C(Oc1ccc(F)cc1)N1CCOCC1`, for which the B-score entry was “inactive”.

Turning to `COC(=O)c1c(NC(=O)CCN2CCOCC2)sc2c1CCCC2`, the B-score result was “inactive”.

Take `O=S(=O)(Nc1ccc(Oc2ncccn2)c(Cl)c1)c1ccc(F)cc1`: the B-score entry was “inactive”.

In the case of `Cc1ccc(S(=O)(=O)n2nc(OC(=O)C(C)(C)C)cc2N)cc1`, the B-score result is “inactive”.

As for `CC1CN(S(=O)(=O)c2cccc(C(F)(F)F)c2)CN1C(=O)N1CCOCC1` (configuration not stated), the B-score entry is “inactive”.

As for `CC(=O)Nc1cccc(C(=O)OCN2C(=O)c3ccccc3C2=O)c1`, the B-score entry is “inactive”.

Regarding `CCOC(=O)c1cnc2ccc(F)cc2c1Nc1ccc2c(c1)OCCO2`, the B-score entry is “inactive”.

On to `O=C(NCCCc1ccccc1)C1CCC(CNc2c(N3CCCCC3)c(=O)c2=O)CC1` (configuration not stated), for which the B-score entry is “inactive”.

For the compound `CC(C)N1C(=S)SC(C)(C)C1n1oc(=O)n(-c2ccc(Cl)c(Cl)c2)c1=O` (configuration not stated), the B-score result is “inactive”.

As to `Cc1oc2cc3oc(=O)ccc3cc2c1C`, the B-score result was “inactive”.

`COCCCNC(=O)CN1CCN(Cc2ccccc2Cl)C1=O`: the B-score result was “inactive”.

Take `COc1cccc(NC(=O)NCCN2CCCCC2)c1`: the B-score entry is “inactive”.

As to `O=C(c1ccccc1)C(Cn1cncn1)C(Sc1ccccc1)c1ccccc1` (configuration not stated), the B-score entry was “inactive”.

As for `CCOC(=O)Cn1c(O)c(N=NC(=O)CNC(=O)Cc2ccccc2)c2ccccc21`, the B-score entry is “inactive”.

Consider `COc1ccc(OC)c(/C(C)=N\NC(=O)c2cc3cc(Cl)ccc3n2C)c1`, for which the B-score was 6.86 (active).

For `O=C(Cc1ccc(S(=O)(=O)N2CCCC2)s1)NC1CCCCCC1`, the B-score entry was “inactive”.

Regarding `Cc1oc2cc([N+](=O)[O-])c(O)c([N+](=O)[O-])c2c1C(=O)c1ccc(Br)cc1`, the B-score entry is “inactive”.

For the compound `CCN(c1cccc(C)c1)S(=O)(=O)c1ccc(-c2coc(C)n2)cc1`, the B-score is 8.56 (active).

For the compound `OCC[C@H]1C[C@H](O)[C@@H](O)[C@]2(CCc3ccccc3O2)O1`, the B-score result was “inactive”.

`Cc1ccsc1C1C(C#N)=C(N)OC2=C1C(=O)CC(C)C2` (configuration not stated): the B-score entry is “inactive”.

Regarding `Brc1ccc(C2=CC(c3ccco3)n3ncnc3N2)cc1` (configuration not stated), the B-score result was “inactive”.

`Cc1coc2c(O)cc3c(c12)OC1(N2CCCCC2)C(=O)NCCCC31` (configuration not stated): the B-score result was “inactive”.

In the case of `Cc1ccc(OC(=O)c2cc3ccccc3o2)cc1`, the B-score was 6.5 (active).

Regarding `Cc1c(C(=O)N2CCN(c3ccc(F)cc3)CC2)oc2c1C(=O)CCC2`, the B-score was 7.4 (active).

In the case of `CCN(CC(=O)NCc1cccs1)C(=O)c1cccc(S(=O)(=O)Nc2ccccc2OC)c1`, the B-score result is “inactive”.

For `Cc1ccc2c(C)c(C(=O)N(C)CCC3CCCCO3)oc2c1C` (configuration not stated), the B-score was 11.2 (active).

For the compound `O=C(NCc1cccs1)C1CCN(S(=O)(=O)c2ccc3c(c2)OCCO3)CC1`, the B-score entry was “inactive”.

On to `COc1ccc(C(=O)NC(=S)NC2CCCCC2)cc1`, for which the B-score was 7.2 (active).

With `CC(N=Cc1nc(-c2ccccc2)oc1O)c1ccccc1` (configuration not stated), the B-score entry was “inactive”.

Regarding `CC(=O)Nc1ccc(S(=O)(=O)N2CCN(C(=O)c3ccccc3F)CC2)cc1`, the B-score entry is “inactive”.

Turning to `CCCC(=O)OCC(=O)Nc1cc(Cl)ccc1[N+](=O)[O-]`, the B-score was 9.84 (active).

Consider `Cc1cc(NC(=O)OC(C)C)ccc1-c1ccc(NC(=O)OC(C)C)cc1C`, for which the B-score entry is “inactive”.

With `Cc1ccc(-c2cc(C(=O)N/N=C/C=C/c3ccccc3)n[nH]2)o1`, the B-score result was “inactive”.

In the case of `CCCNc1c(N)c(=O)c1=O`, the B-score result was “inactive”.

Regarding `COc1ccc(CCNC(=O)C(Sc2ccccn2)c2ccccc2)cc1OC` (configuration not stated), the B-score was 8.72 (active).

With `N#C/C(=C1/CCCN1)c1ccccn1`, the B-score result is “inactive”.

Regarding `CCOc1cccc2c1OC1(CCCCC1)N1N=C(c3cccnc3)CC21` (configuration not stated), the B-score result is “inactive”.

In the case of `Cc1c(C(=O)N2CC(C)OC(C)C2)sc2nc(-c3ccccc3)cn12` (configuration not stated), the B-score entry is “inactive”.

Regarding `CCn1cc(C(=O)NC2CCCCCC2)c(=O)c2cc(S(=O)(=O)N3CCCCC3)ccc21`, the B-score entry was “inactive”.

As to `CCCN(CCC)C(=O)C1c2ccccc2Oc2ccccc21`, the B-score result was “inactive”.

As to `Cc1cccc(N2CCN(C(=O)COCc3cc(-c4ccc5c(c4)OCO5)on3)CC2)c1C`, the B-score entry is “inactive”.

With `CC(C)CNc1ncnc2c1cnn2Cc1ccc(Cl)cc1`, the B-score was 7.42 (active).

As to `COc1cc(/C=C(\C#N)c2nc3c(s2)CC(C)CC3)ccc1O` (configuration not stated), the B-score is 15.1 (active).

With `CC(C)(C)c1ccc(Oc2ccc(N)cc2)cc1`, the B-score result was “inactive”.

`N#CCCCn1c(O)c(N=NC(=O)C(O)c2ccccc2)c2ccccc21` (configuration not stated): the B-score entry was “inactive”.

For the compound `S=c1nc(C23CC4CC(CC(C4)C2)C3)nc2sccn12`, the B-score entry was “inactive”.

For `O=C(O)CCN=C1CCc2ccccc2N1`, the B-score result is “inactive”.

Consider `Cc1c(CC(=O)NCCCCCC(=O)O)c(=O)oc2cc3occ(-c4ccccc4)c3cc12`, for which the B-score entry was “inactive”.

On to `CCOC(=O)C1CCN(S(=O)(=O)c2ccc3c(c2)N(C)C(=O)CC(=O)N3C)CC1`, for which the B-score result is “inactive”.

Take `O=C(OCc1ccc([N+](=O)[O-])cc1)C1CC(=O)N(Cc2ccccc2Cl)C1` (configuration not stated): the B-score entry is “inactive”.

As to `CC(=O)N1c2ccc(S(=O)(=O)N3CCCC(C(=O)NCc4ccc(Cl)cc4)C3)cc2CC1C` (configuration not stated), the B-score result is “inactive”.

In the case of `O=C1CCC(Cc2ccccc2)N1` (configuration not stated), the B-score result is “inactive”.

On to `CC(=O)N1N=C(c2ccncc2)OC1(Cc1ccccc1)Cc1ccccc1`, for which the B-score is 7.85 (active).

As to `O=C(CNS(=O)(=O)c1ccccc1)N1CCN(C(=O)c2ccco2)CC1`, the B-score entry was “inactive”.

Turning to `CN1/C(=C\C(=O)c2oc3ccccc3c2N)C(C)(C)c2ccccc21`, the B-score result was “inactive”.

With `CNCC(O)c1ccc(O)c(O)c1` (configuration not stated), the B-score entry was “inactive”.

Regarding `Cn1c(-c2sccc2OCc2cccc(C(F)(F)F)c2)n[nH]c1=S`, the B-score entry is “inactive”.

For the compound `Cc1occc(=O)c1OCc1ccc(F)cc1`, the B-score entry is “inactive”.

`COC(=O)c1c(NC(=O)CN(c2ccc(C)c(C)c2)S(C)(=O)=O)sc2c1CCCC2`: the B-score was 11.7 (active).

`O=C(c1ccc(OC2CCN(Cc3ccccn3)CC2)cc1)N1CCCCCC1`: the B-score entry was “inactive”.

Regarding `Cc1ccc2nc(Nc3ccccc3O)nc(-c3ccccc3)c2c1`, the B-score result is “inactive”.
